TWEAK Fn14 block: TWEAK-Fn14 signaling inhibition. 360,000 tested, 2% active. TWEAK-stimulated Fn14 reporter cells, luciferase luminescence, 8 h. inhibition, % at 10 µM; in the data active means inhibition above about 50%
LGR2 antag: Drosophila LGR2 receptor signaling inhibition. AID 720647. HEK293 LGR2, CRE-luciferase, bursicon-stimulated, 4 h. inhibition, % at 9.99 µM. 380,000 tested, 0.35% active;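 active means drop in luminescence signal, shown as inhibition above about 50% in the replicate tests, limit read from the data, passing the limit was not always enough; inconclusive means probably only some replicates passing the limit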;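 further: agonist challenge used bursicon conditioned medium at about half maximal strength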
hiPSC survival: enhancers of human iPSC single-cell survival. hiPSC single-cell survival, ATPlite luminescence; 100% = ROCK inhibitor wells, 0% = DMSO. survival enhancement, % at 20 µM. 360,000 tested, 0.044% active; in the data active means survival enhancement above about 18%;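 further: cells exposed to compounds for 16 hours before the ATP read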
CF NFkB block: cystic fibrosis NF-kB activation inhibition; 360,000 tested, 0.86% active; KKLEB NF-kB-GFP reporter, PAF-induced, GFP fluorescence overnight; inhibition, % at 5 µM;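 active means at least 50% inhibition at 5 µM, scaled per plate between neutral and stimulator controls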;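 further: PAF is a Pseudomonas aeruginosa culture filtrate used as stimulus; plate controls were PAF-stimulated DMSO wells for no effect and unstimulated DMSO wells for full effect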
KKLEB cytotox: reduces viability of KKLEB cystic fibrosis airway cells. KKLEB CF airway cells viability, ATPlite luminescence, overnight; active compounds read low; cells stimulated with P. aeruginosa culture filtrate. activity change (cytotoxicity), % at 5 µM. 360,000 tested, 0.36% active. AID 602141;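 active means corrected activity change at or below -50% at 5 µM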
HIF-2a block: inhibitors of HIF-2a; 786-0 RCC cells HIF-2a reporter, luciferase luminescence, overnight; inhibition, % at 18.8 µM; 360,000 tested, 0.72% active; AID 624352;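 active means inhibition of the luminescence signal of 40% or more relative to plate controls, in a single-dose primary screen at 18.75 µM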
Mdm2-MdmX confirm: Mdm2/MdmX (human) interaction inhibition, confirmed | inhibition, % at 8 µM | 740 tested, 99% active | SaOS-2 split-luciferase Mdm2/MdmX complementation, luminescence | shares compounds with HIF-2a block | AID 504601;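 active means mean inhibition of the luminescence signal across two replicates at or above 26 percent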
Target sequence (O15151 whole entry, looked up): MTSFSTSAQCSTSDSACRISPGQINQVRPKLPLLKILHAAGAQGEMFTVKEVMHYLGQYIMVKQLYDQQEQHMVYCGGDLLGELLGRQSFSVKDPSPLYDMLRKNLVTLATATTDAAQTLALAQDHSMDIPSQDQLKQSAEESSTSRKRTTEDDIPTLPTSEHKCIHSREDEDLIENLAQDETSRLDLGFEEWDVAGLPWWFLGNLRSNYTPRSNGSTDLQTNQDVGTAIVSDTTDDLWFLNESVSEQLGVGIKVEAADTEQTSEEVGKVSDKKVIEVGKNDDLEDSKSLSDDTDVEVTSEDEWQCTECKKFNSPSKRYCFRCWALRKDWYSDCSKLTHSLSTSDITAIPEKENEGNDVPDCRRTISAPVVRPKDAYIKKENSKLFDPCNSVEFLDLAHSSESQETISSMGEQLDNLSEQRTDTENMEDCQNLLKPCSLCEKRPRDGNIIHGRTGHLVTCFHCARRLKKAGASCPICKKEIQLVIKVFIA
Target sequence (Q00987 whole entry, looked up): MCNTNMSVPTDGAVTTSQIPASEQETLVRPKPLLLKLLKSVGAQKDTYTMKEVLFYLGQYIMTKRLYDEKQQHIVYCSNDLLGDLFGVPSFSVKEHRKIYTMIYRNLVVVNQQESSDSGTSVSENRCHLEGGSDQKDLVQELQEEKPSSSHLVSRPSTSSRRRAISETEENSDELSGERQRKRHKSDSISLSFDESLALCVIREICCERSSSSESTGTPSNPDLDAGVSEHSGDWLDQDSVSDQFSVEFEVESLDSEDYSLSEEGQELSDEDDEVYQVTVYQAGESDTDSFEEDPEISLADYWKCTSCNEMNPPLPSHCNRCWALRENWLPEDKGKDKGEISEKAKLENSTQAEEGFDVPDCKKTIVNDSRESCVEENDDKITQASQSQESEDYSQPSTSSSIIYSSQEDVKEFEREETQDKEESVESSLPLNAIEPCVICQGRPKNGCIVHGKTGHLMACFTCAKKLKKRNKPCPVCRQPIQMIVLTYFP
HIF-2a inh conf: confirmation of HIF-2a inhibitors | shares compounds with HIF-2a block | 786-0 RCC cells, HIF-2a luciferase reporter luminescence, overnight | inhibition, % at 18.8 µM | 1,800 tested, 56% active | AID 651580;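 active means mean inhibition across four replicates of at least 40 percent at the single tested concentration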
HIF-1a cs: HIF-1a inhibition counter-screen for HIF-2a hits; MiaPaCa-2 HIF-1a luciferase reporter, desferoxamine, overnight; inhibition, % at 18.8 µM; shares compounds with HIF-2a block; 1,800 tested, 72% active;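 active means mean inhibition of the reporter signal across four replicates at the single tested dose of 50% or more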
Numbers without * were called inactive; ? = inconclusive; / = not tested or not shown. An excerpt weighted towards active compounds, which were near 2.3% of everything screened.

SMILES	TWEAK Fn14 block	LGR2 antag	hiPSC survival	CF NFkB block	KKLEB cytotox	HIF-2a block	HIF-2a inh conf	HIF-1a cs	others
Cc1ccccc1NC(=O)/C=C/c1ccc([N+](=O)[O-])s1	95.1*	/	-0.8	66.4*	-59.4*	85.9*	68.2*	104.3*
CN(C)c1c([N+](=O)[O-])cc(N2C(=O)C=CC2=O)cc1[N+](=O)[O-]	6.1	/	-3.5	-13.3	9.6	93.7*	56.7*	3.4
Cc1cc(NC(=O)C(C)C)ncc1NC(=O)c1cccc(F)c1	-9.2	/	6.3	1.2	-2.8	0.8	/	/
CN1c2ccccc2C(C)(C)C12C=Nc1c(cc(N3CCOCC3)c3ccccc13)O2 (stereo not drawn)	23.9	/	-0.4	20.0	-5.9	9.3	/	/
Cc1nnc(NC(=O)CC23CC4CC(CC(C4)C2)C3)s1	16.8	0.3	-2.9	13.0	-3.9	-1.5	/	/
CCOC(=O)c1c(SCCN2CCCCC2)n(-c2ccccc2)c(=S)n(-c2ccccc2)c1=O	18.5	8.3	-0.2	7.0	-7.9	87.4*	67.7*	100.6*
Cc1ccc(-c2cc(C(=O)NCc3cnn(C)c3C)c3cc(Br)ccc3n2)cc1	4.4	/	-2.3	-9.2	-2.3	-95.9	/	/
COC(=O)COc1ccc(S(=O)(=O)N2CCc3ccccc3C2)cc1C	-31.2	-7.0	-2.2	-13.0	9.3	76.2*	19.6	-4.6
C[C@@H]1CN([C@@H](C)CO)S(=O)(=O)c2ccc(C#C[C@@H](C)O)cc2O[C@@H]1CN(C)CC1CCOCC1	/	-3.5	/	/	/	/	/	/
Cc1[nH]c(=O)c(C(=O)/C=C/c2ccccc2F)c2c1CCCC2	88.8*	86.2*	-2.4	90.7*	-37.6	90.4*	92.3*	99.8*	Mdm2-MdmX confirm=103.2*
CCOC(=O)c1nnc(-c2ccccc2)nc1Sc1c(Cl)cccc1Cl	26.9	/	-1.3	22.5	-1.5	62.5*	19.6	65.3*
O=C1OC(c2ccccc2)(c2ccc3cc(O)ccc3c2)c2ccccc21 (stereo not drawn)	60.1*	/	-0.6	-1.1	-18.6	40.4*	19.2	98.0*
COCc1cn(CC[C@@H]2CC[C@H](NC(=O)Cc3cccnc3)[C@@H](CO)O2)nn1	/	24.7	/	/	/	/	/	/
O=C(Cc1ccccn1)c1ccc(Cl)cc1	-22.8	-34.5	-2.0	-10.6	12.5	-259.9	/	/
Cc1ccc(S(=O)(=O)N2CCCCC2)cc1NC(=O)CSc1ncnc2ccccc12	34.4	16.7	0.4	33.0	-7.9	33.3	/	/
O=C(O)c1cccc(CSc2nnc(COc3ccccc3)o2)c1	14.1	/	-1.4	5.7	-0.2	72.8*	72.8*	33.5
C#CC(=O)N(c1ccc(OC)cc1OC)C(C(=O)NC1CCCC1)c1cccs1 (stereo not drawn)	37.2	96.7*	-5.1	94.1*	-92.9*	95.7*	99.3*	105.8*	Mdm2-MdmX confirm=102.0*
COc1ccc(-c2cnc3c(NC=O)cc(-c4cccc(NS(C)(=O)=O)c4)cn23)cc1OC	24.9	-3.1	-3.1	92.6*	-62.5*	51.5*	78.7*	-9.2
CCCN(C)C[C@@H]1Oc2cc(-c3cccc(F)c3)ccc2S(=O)(=O)N([C@@H](C)CO)C[C@@H]1C	/	-10.5	/	/	/	/	/	/
C[C@H](CO)N1C[C@H](C)[C@H](CN(C)C(=O)Nc2ccc(F)cc2)Oc2c(NC(=O)c3ccncc3)cccc2C1=O	/	-12.8	/	/	/	/	/	/
Cc1cc(Cl)ccc1NC(=O)CCC(=O)N/N=C/c1cc([N+](=O)[O-])ccc1O	22.1	40.7	-0.3	26.2	0.1	8.4	/	/
NNC(=O)c1cc2ccccc2cc1O	90.9*	33.5	-1.4	7.7	7.4	69.5*	80.5*	74.5*
CCCCCc1ccc(OCCCC[n+]2ccc(C)cc2)c(CCCCC)c1	68.4*	54.3*	-2.3	74.9*	-66.8*	10.6	/	/	Mdm2-MdmX confirm=103.2*
COc1ccc(C(C(=O)NCC2CCCO2)N(Cc2cccs2)C(=O)c2snc(C(N)=O)c2N)cc1OC (stereo not drawn)	14.2	10.1	0.0	-7.3	-1.9	0.4	/	/
C[C@@H]1CN([C@@H](C)CO)C(=O)c2cc(NC(=O)C3CCCCC3)ccc2O[C@@H](C)CCCCO[C@@H]1CN(C)Cc1ccccc1	/	16.0	/	/	/	/	/	/
SMILES	TWEAK Fn14 block	LGR2 antag	hiPSC survival	CF NFkB block	KKLEB cytotox	HIF-2a block	HIF-2a inh conf	HIF-1a cs	others
CCNC(=O)[C@@H]1[C@@H](CO)[C@@H]2Cn3c(ccc(-c4ccccc4)c3=O)[C@@H]2N1CC	/	-16.5	/	/	/	/	/	/
CCCNC(=O)N1CC2(C1)CN(C(=O)CCC)[C@@H](CO)c1[nH]c3cc(OC)ccc3c12	/	-22.4	/	/	/	/	/	/
C[C@@H]1CN([C@H](C)CO)C(=O)c2cc(NC(=O)CCCN(C)C)ccc2O[C@@H]1CN(C)C	/	3.3	/	/	/	/	/	/
Cc1cc(C)n(C(=O)/C(C#N)=N/Nc2cc(Cl)cc(Cl)c2)n1	51.3*	/	0.6	56.8*	-62.0*	5.4	/	/	Mdm2-MdmX confirm=95.0*
COC(=O)COc1ccc(NC(=O)C(c2ccccc2)c2ccccc2)cc1	-5.4	-1.0	0.3	3.6	-1.0	88.2*	34.2	-9.6
CC(C)COC(=O)N(C)C[C@H]1OCc2ccccc2-c2c(n(C)c3ccccc23)C(=O)N([C@H](C)CO)C[C@@H]1C	/	-2.5	/	/	/	/	/	/
C[C@H]1CN([C@@H](C)CO)C(=O)c2cc(N(C)C)ccc2O[C@@H]1CN(C)Cc1ccc(-c2ccccc2)cc1	/	11.1	/	/	/	/	/	/
Cc1ccc(-c2csc(NC(=O)c3cc([N+](=O)[O-])ccc3N3CCOCC3)n2)cc1	-27.4	-6.5	0.5	21.4	-15.7	-6.5	/	/
C[C@H](CO)N1C[C@H](C)[C@@H](CN(C)S(=O)(=O)c2ccc(Cl)cc2)Oc2c(NS(=O)(=O)c3cn(C)cn3)cccc2C1=O	/	-17.3	/	/	/	/	/	/
CC(=O)Nc1cc(-c2cccc(C(=O)NCCN(C)C)c2)cn2c(-c3cccc(C(F)(F)F)c3)cnc12	-313.9	-3.6	-2.9	-78.9	-29.5	94.9*	0.8	104.7*
C[C@H](CO)N1C[C@H](C)[C@@H](CN(C)C(=O)C2CC2)Oc2ncc(Br)cc2C1=O	/	-10.4	/	/	/	/	/	/
Cc1ccc(NC(=S)NNc2ncc(C(F)(F)F)cc2Cl)cc1	17.1	3.2	-0.1	1.7	6.5	68.6*	81.5*	41.4
